95 molecules from PubChem BioAssay AID602250 (The Scripps Research Institute Molecular Screening Center, 2012) can be followed below.

Screen size: about 360,000 compounds; about 2,200 (0.61%) were called active. For the sample, actives were picked, then their nearest neighbours and some compounds at random. Values without a mark were called inactive.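 Rule for the calls: active = inhibition above a per-plate cutoff, the plate's mean sample inhibition plus 3 SD (cut at about 24% in these data); inactive = the rest.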

This test in a line: calcium signal blockers in parental CHO-K1 cells – cell-based, Fluo-8 calcium fluorescence, full deck, 1536-well, counter-screen for M1 antagonist project, primary screen (AID 602250).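 Note: 0% = DMSO plus EC80 ATP and 100% = DMSO alone without ATP.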 As to conditions: ATP-induced calcium, Fluo-8 fluorescence, at 3 µM, stronger effect = higher value.
In the case of `Cc1cc(C)cc(C(=O)N(CCc2ccccc2)C2=CC3CCC(C2)N3C)c1` (stereo not given), the inhibition was -5.45%.
The figure for `N#Cc1c(N2CCCCC2)nc(N)c2c(N)nc(SCC(=O)O)cc12` is -8.03%.
In the case of `CC(OC(=O)CCC(=O)c1ccccc1)C(=O)Nc1ccc(F)cc1` (stereo not given), the inhibition is 1.59%.
As for `Cc1ccc(S(=O)(=O)N2C[C@]3(O)C[C@@H]4C(=O)N(c5ccccc5)C(=O)[C@@H]4C[C@]3(OC(=O)NC3CC3)C2)cc1`, the inhibition was -3.35%.
As to `CCN(CC)CC(=O)Nc1sc2c(c1C(=O)c1ccccc1C)CCC2`, the inhibition is 3.09%.
The figure for `O=C(C1CCN(S(=O)(=O)c2cccs2)CC1)N1CCCCCC1` is -13.2%; for `CCOC(=O)C(Cc1ccc(N)cc1)N1C(=O)c2ccccc2C1=O` (stereo not given) it is 25.2% (active); for `O=C(Cc1ccc([N+](=O)[O-])cc1)Nc1ccc(C(=O)N2CCOCC2)cc1` it is -11.3%.
As for `Cc1cc(C)c(C#N)c(N2CCC(C(N)=O)CC2)n1`, the inhibition is 23.7% (active).
The figure for `COCCn1c(Cc2cccn2C)nnc1SCC(=O)Nc1nccs1` is -7.19%; for `O=C1NC(Cc2ccccc2)c2nc3ccc(Br)cc3c(=O)n2-c2cc3ccccc3cc21` (stereo not given) it is 12.3%.
The figure for `CC1(C)C2CCC13CS(=O)(=O)NC3C2` (stereo not given) is -9.03%.
On to `CCc1c(SCCC(=O)O)nc2ccccc2c1C`, for which the inhibition is -13.8%.
The figure for `O=C(NNC(=S)NCc1ccccc1)c1ccc(OC(F)F)cc1` is -9.25%.
The figure for `CCSc1ncnc2c(C#N)c3n(c12)CCCCC3` is 40.4% (active); for `Cc1ccc(S(=O)(=O)c2ccc(Cl)cc2)cc1S(=O)(=O)NC(C(=O)O)C(C)C` (stereo not given) it is -0.98%.
Then `COc1ccc(O)c(C=Nc2cc(C)on2)c1`, with -9.65%; and `O=C(NCCN=C1NS(=O)(=O)c2ccccc21)c1ccc(S(=O)(=O)N2CCOCC2)cc1`, with 2.91%; and `CCCSc1ncccc1C(=O)O`, with -2.1%.
For `CCN(CC(=O)Nc1cc(Cl)ccc1C)C(=O)CN1C(=O)NC2(CCCC2)C1=O`, the inhibition was -4.87%.
The figure for `O=C(O)CCn1c(SCc2cc(=O)n3ccccc3n2)nc2ccsc2c1=O` is -10.2%; for `Nc1nnc(SCC(=O)Nc2ccc3nc(SCC(=O)Nc4ccccc4)sc3c2)s1` it is 30% (active); for `O=C(COc1ccccc1)N1CCN=C1SCc1cccc(F)c1` it is -5.27%.
As for `Cc1cc(OC(C)C(=O)Nc2ccc(S(=O)(=O)Nc3onc(C)c3C)cc2)cc(C)c1Cl` (stereo not given), the inhibition is 8.91%.
As for `COc1ccc(-c2nn(C)c(=O)c3ccccc23)cc1NC(=O)COc1ccccc1`, the inhibition was 23.8% (active).
On to `c1ccc(C(=NNc2nc3ccccc3s2)c2ccccn2)cc1`, for which the inhibition was 35.5% (active).
In the case of `CCOc1ccc(C(=O)NCC(=O)N2CCN(c3ccc(C(F)(F)F)cn3)CC2)cc1`, the inhibition is 31.8% (active).
The figure for `N#Cc1c(NCCO)ccc([N+](=O)[O-])c1NCCO` is -7.72%; for `CC(=O)c1cccc(NC(=S)N2CCN(S(C)(=O)=O)CC2)c1` it is -7.23%.
The figure for `CCOC(=O)C1=CC[C@@H](c2ccccc2)N(S(=O)(=O)c2ccc(C)cc2)[C@H]1c1cccc(OC)c1` is 8.14%; for `C=CCNC(=S)NNc1ncnc2sc3c(c12)CC(C)(C)OC3` it is -3.73%; for `O=C(CN1C(=O)NC2(CCCC2)C1=O)NCC1CCCO1` (stereo not given) it is -10.5%.
The figure for `CS(=O)(=O)N1CCc2cc(C(=O)Nc3ccccc3Br)ccc21` is 25.4% (active); for `CCNC(=O)c1cccc(NC(=O)C2CC(=O)N(CCc3ccccc3)C2)c1` (stereo not given) it is -8.93%; for `CCOC(=O)c1c(N=CN(C)C)c(C#N)c2n1CCCC2` it is -8.04%.
`Clc1cc(NC2CCCCC2)ncn1`: the inhibition was 0.49%.
With `N/C(=N\OC(=O)N1c2ccccc2Sc2ccccc21)c1ccc(Br)cc1`, the inhibition was -4.6%.
Then `CC(=O)Nc1ccc(S(=O)(=O)N2CCN(S(=O)(=O)c3cccs3)CC2)cc1`, with 6.03%; and `CCOc1ccc(C2NC(=S)NC3=C2CCc2ccccc23)cc1` (stereo not given), with 4.36%; and `Cc1ccc(NC(=O)[C@H](Cc2ccccc2)NC(=O)C2CCNCC2)cc1`, with -21.4%.
Take `COC(=O)Cc1c(O)ccn(Cc2cccc(C(F)(F)F)c2)c1=O`: the inhibition was -6.45%.
`CC(=O)Nc1cccc(NC(=O)c2c(-c3ccccc3)noc2C)c1`: the inhibition was 26.9% (active).
The figure for `O=C(Nc1ccc(Cl)cc1)c1csc([C@@H]2O[C@H](CO)[C@H](O)[C@H](O)[C@H]2O)n1` is -8.36%.
As to `CCn1c(=O)c(=O)[nH]c2c(=O)oc3ccc(S(=O)(=O)Nc4ccc(OC)cc4)cc3c21`, the inhibition is -7.54%.
The figure for `Cc1ccc(NC(=O)CN(C)CC(=O)Nc2cccc(F)c2)cc1[N+](=O)[O-]` is 26.1% (active); for `Cc1ccc(OS(=O)(=O)c2ccc(-c3csc(C)n3)s2)c(C)c1` it is -12%.
On to `CC1(C(=O)O)CCC(C(=O)Nc2ccc(Cl)c(Cl)c2)C1(C)C` (stereo not given), for which the inhibition was -12.5%.
The figure for `CCN(C(=O)COC(=O)c1c(NC(C)=O)sc(C)c1C)C1CCS(=O)(=O)C1` (stereo not given) is -7.84%; for `CC[C@]12c3[nH]c4ccc(OC)cc4c3CCN1C(=O)C(CC(=O)NCCN1CCOCC1)C[C@@H]2C(=O)N1CCN(C(=O)C2CC2)CC1` (stereo not given in full) it is -4.64%; for `O=C(CN(c1ccc2c(c1)OCCO2)S(=O)(=O)c1ccccc1)Nc1ccc2c(c1)OCO2` it is 30.7% (active).
As to `O=C(NCc1ccccc1)[C@@H]1CSC2c3ccccc3C(=O)N21` (stereo not given in full), the inhibition is -4.7%.
As to `O=C(Cc1ccc(Cl)cc1)NC(=S)Nc1ccccc1O`, the inhibition was 31.4% (active).
Then `O=C(NCCCO)c1cc2c([nH]c3ccccc32)c(-c2ccc(F)cc2)n1`, with -6.07%; and `Cc1cc(-c2nnc(SCC(=O)Nc3ccc(S(N)(=O)=O)cc3)n2N)n[nH]1`, with -13.8%.
As for `CC(C)(C)OC(=O)C[C@@H]1C/C=C\C[C@@H](CC(=O)NCCO)C(=O)N[C@H](Cc2c[nH]c3ccccc23)COC1=O`, the inhibition is -11.8%.
Then `Cc1scc(C(=O)NNC(=S)NCc2ccccc2)c1C`, with -15.3%.
The figure for `CCCC1(C(=O)OCC)NC(c2ccc(N(C)C)cc2)C2C(=O)N(c3ccc4c(c3)OCCO4)C(=O)C21` (stereo not given) is -5.19%; for `Cc1cc(NCc2ccco2)n2c(nc3ccccc32)c1C#N` it is -0.52%.
As to `Cc1sc(NC(=O)C2=COCCO2)c(C#N)c1C`, the inhibition was -16.8%.
The figure for `O=C(Nc1ccc2c(c1)OCCO2)C1c2ccccc2OCC(=O)N1Cc1ccccn1` (stereo not given) is -12.5%.
The figure for `OC(COc1ccccc1)CN1CCN(c2cccc(Cl)c2)CC1` (stereo not given) is -14.9%; for `CCCC(C)c1nnc(NC(=O)C2CC(=O)N(c3ccc(OCC)cc3)C2)s1` (stereo not given) it is -4.36%.
For `CCC(=O)N1c2ccc(S(=O)(=O)NCc3ccco3)cc2CC1C` (stereo not given), the inhibition was -18.4%.
Then `CCOC(=O)C1(CCOC)CCN(Cc2cc3ccccc3s2)CC1`, with -9.7%; and `CN(Cc1cnccn1)C(=O)c1cc(COc2cccc(C(F)(F)F)c2)on1`, with -4.38%; and `COc1cc(OC)cc(C(=O)NC(=S)N2CCN(c3ccc(C(F)(F)F)cc3[N+](=O)[O-])CC2)c1`, with 5.86%.
For `CCCCC(=O)NNC(=S)NC(=O)C(c1ccccc1)c1ccccc1`, the inhibition was 61.1% (active).
In the case of `O=C(c1ccc(S(=O)(=O)N2CCCC2)cc1)N1CCN(c2ccccc2F)CC1`, the inhibition was -8.35%.
Then `Nc1c(C(=O)c2cccs2)sc2nsc(SCCN3CCCCC3)c12`, with 47% (active); and `CC1=C2C(=O)OC(c3ccoc3)C2(C)CCC1` (stereo not given), with -12.4%; and `O=C(NCC(c1cccs1)N1CCOCC1)c1cc(Cl)ccc1[N+](=O)[O-]` (stereo not given), with 10.5%.
For `CCCOCC(O)CC(CC)C(=O)NNC(=S)Nc1ccccc1` (stereo not given), the inhibition is 1.16%.
On to `CCOC(=O)c1cc2occc2n1CC(=O)NC1CCC(C)CC1` (stereo not given), for which the inhibition was -7.77%.
Regarding `Cc1c(C)n(Cc2ccc(Cl)cc2)c2ccc(C(=O)NCCCN3CCOCC3)cc12`, the inhibition was 31.3% (active).
As to `COc1ccc(N2CCN(C(=O)CNC(=O)c3ccc(C(C)(C)C)cc3)CC2)cc1`, the inhibition is 9.5%.
The figure for `COCc1[nH][nH]c(=O)c1C=Nc1ccc(F)cc1F` is 3.8%.
Take `Cc1csc(NC(=O)C2CCCN2C(=O)OCC(C)C)n1` (stereo not given): the inhibition is 17%.
The figure for `O=C(O)CCCCc1nc2ccccc2s1` is 33.5% (active).
For `CC1(C(=O)NCc2ccc3c(c2)OCO3)CCN1CCc1ccccc1` (stereo not given), the inhibition was -8.04%.
The figure for `CSc1nsc(SCC(=O)Nc2cc(C(=O)O)ccc2C)n1` is -5.18%.
For the molecule `Nc1cccc(S(=O)(=O)Nc2ccc(SC(F)F)cc2)c1`, the inhibition is 12.1%.
In the case of `CCC(C)(C(=O)Nc1ccccc1C)N(C(=O)CNC(C)=O)c1ccc(C)cc1` (stereo not given), the inhibition is -1.48%.
The figure for `Cc1ccsc1C(=O)NCCc1ccco1` is -8.62%; for `Cc1ccc(OCc2cc(C(=O)N(C)CCn3ccnc3C)no2)cc1C` it is -1.34%; for `COc1ccc(F)cc1C(=O)C1CCCN(C(=O)CCc2ccccn2)C1` (stereo not given) it is 4.6%.
For `COCCCN(C(=O)Cn1ncc2c(=O)oc3ccc(C)cc3c21)C(C)c1ccncc1` (stereo not given), the inhibition is -9.26%.
The figure for `O=C1OC(c2ccc(Cl)cc2)=N/C1=C\c1cccnc1` is 32.7% (active); for `COC(=O)C1=C(C(=O)OC)C2(OC1c1ccc(Br)cc1)C(=O)c1ccccc1C2=O` (stereo not given) it is -3.96%.
For the molecule `Cc1ccccc1-c1nc(C#N)c(NCc2ccco2)o1`, the inhibition was 28.1% (active).
Then `CC(=O)c1cccc(OCc2cc(C(=O)NC(C)Cc3cccnc3)no2)c1` (stereo not given), with -0.09%.
The figure for `COc1ccc(OC)c(C2C3=C(N=c4s/c(=C\c5cccc(O)c5)c(=O)n42)c2ccccc2CC3)c1` (stereo not given) is -5.43%.
The figure for `Cc1cc(=O)oc2c(C)c(OCC(=O)NCCN3CCOCC3)ccc12` is -7.03%; for `COc1ccc(N2C(=O)CC(Sc3n[nH]c(-c4ccc(C)cc4)n3)C2=O)cc1` (stereo not given) it is 24.5% (active); for `Cc1ccc(C(=O)N/C(=C\c2ccco2)C(=O)NC2CCS(=O)(=O)C2)cc1` (stereo not given) it is -6.64%.
As for `COc1ccc(S(=O)(=O)NC2(C(F)(F)F)N=C3SCCN3C2=O)cc1` (stereo not given), the inhibition is 6.7%.

As a reminder, the inhibition is the change of the read-out against control, counted positive when it falls.
